Results on eight sequences are retold here after publication PMC8384837, “Expanding the binding specificity for RNA recognition by a PUF domain”.

Holding throughout (experiment): yeast three-hybrid, YBZ-1, SC-Leu-His + 0.5 mM 3-AT, 4 days
Holding throughout (details): tags: N-Gal4 AD-HA kept; label: inside an RPR1-promoter hybrid RNA with tandem MS2 sites; ssRNA

In one assay the target is PUM1 PUF domain R4-GNR (Homo sapiens, UniProt Q14671 828-1176, N971G;H972N;Q975R). The method, boiled down: (§1)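 Pumilio-1 PUF domain libraries, randomized at the three base-contacting residues of each repeat, were co-expressed with matching RNA elements from a centromeric plasmid in strain YBZ-1, which carries a LexA–MS2 coat fusion and a HIS3 reporter. Transformants grew for four days on SC-Leu (input) or on SC-Leu-His + 0.5 mM 3-AT (selection), and the repeat regions were PCR-amplified and Illumina-sequenced. The interaction score is the log change in variant frequency from input to selection. That logarithm is base 2, with a pseudocount of 1 where a variant was absent.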

Another assay addresses PUM1 PUF domain R5-RRP (Homo sapiens, UniProt Q14671 828-1176, C1007R;Q1011P). The method, boiled down: as §1
A further assay addresses PUM1 PUF domain R5-LWA (Homo sapiens, UniProt Q14671 828-1176, C1007L;R1008W;Q1011A). Summed up: as §1
For another assay, the target named is PUM1 PUF domain R1-YWR (Homo sapiens, UniProt Q14671 828-1176, S863Y;R864W;Q867R). Summed up:
as §1

For the next assay, the target named is PUM1 PUF domain R4-PWN (Homo sapiens, UniProt Q14671 828-1176, N971P;H972W;Q975N). Summed up: as §1
The next assay has as its target PUM1 PUF domain R4-DFT (Homo sapiens, UniProt Q14671 828-1176, N971D;H972F;Q975T). The method, boiled down:
as §1

For the next assay, the target named is T1, PUM1 PUF domain R6-VWA (Homo sapiens, UniProt Q14671 828-1176, N1043V;Y1044W;Q1047A).
T1 sequence: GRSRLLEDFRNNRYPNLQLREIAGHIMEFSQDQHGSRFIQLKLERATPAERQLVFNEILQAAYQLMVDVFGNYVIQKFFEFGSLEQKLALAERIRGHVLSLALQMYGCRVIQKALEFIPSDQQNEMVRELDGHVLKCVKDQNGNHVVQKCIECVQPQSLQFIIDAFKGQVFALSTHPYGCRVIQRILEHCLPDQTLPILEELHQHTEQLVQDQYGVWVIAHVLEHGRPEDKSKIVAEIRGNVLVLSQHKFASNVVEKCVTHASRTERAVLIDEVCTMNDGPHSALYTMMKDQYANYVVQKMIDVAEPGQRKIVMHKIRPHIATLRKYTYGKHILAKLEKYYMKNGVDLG
The method, boiled down:
as §1

The target of the next assay is PUM1 PUF domain R3-MRS (Homo sapiens, UniProt Q14671 828-1176, C935M;Q939S). The method, boiled down: as §1
For the next assay, the target named is PUM1 PUF domain R3-RPG (Homo sapiens, UniProt Q14671 828-1176, C935R;R936P;Q939G). The method, boiled down:
as §1

Chain of PUM1 PUF domain R5-LWA (Q14671 828-1176 C1007L/R1008W/Q1011A): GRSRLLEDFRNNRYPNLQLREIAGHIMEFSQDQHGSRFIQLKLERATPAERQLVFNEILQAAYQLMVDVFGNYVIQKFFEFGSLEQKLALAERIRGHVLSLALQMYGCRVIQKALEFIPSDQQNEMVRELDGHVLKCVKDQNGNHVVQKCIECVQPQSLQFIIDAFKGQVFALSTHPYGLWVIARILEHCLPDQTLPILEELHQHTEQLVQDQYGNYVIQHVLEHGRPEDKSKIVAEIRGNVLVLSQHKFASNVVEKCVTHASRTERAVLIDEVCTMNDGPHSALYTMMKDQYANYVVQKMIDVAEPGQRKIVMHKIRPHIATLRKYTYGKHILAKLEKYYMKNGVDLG
Chain of PUM1 PUF domain R5-RRP (Q14671 828-1176 C1007R/Q1011P): as the sequence (Q14671 828-1176 C1007L/R1008W/Q1011A) above, with L180R, W181R, A184P counted along it

For the sequence “GGCUAGAACUAGUGGAUCCCCCGGCGCCCGGCGGCUCGAGCCCGGGUAAGUGUACAUAGUCUGCAUGCCGCCGGGCGCCAUGCCUGCAGGUCGACUCUAGAAAACAUG”, the binding signal with PUM1 PUF domain R4-GNR is 1.04 log2 enrichment (interaction score).
On to “GGCUAGAACUAGUGGAUCCCCCGGCGCCCGGCGGCUCGAGCCCGGGUAAGUGUCAAUAGUCUGCAUGCCGCCGGGCGCCAUGCCUGCAGGUCGACUCUAGAAAACAUG”, for which the binding signal with PUM1 PUF domain R5-RRP was 5.07 log2 enrichment (interaction score).
For “GGCUAGAACUAGUGGAUCCCCCGGCGCCCGGCGGCUCGAGCCCGGGUAAGUGUUAAUAGUCUGCAUGCCGCCGGGCGCCAUGCCUGCAGGUCGACUCUAGAAAACAUG”, the binding signal with PUM1 PUF domain R5-LWA is 3.28 log2 enrichment (interaction score); with PUM1 PUF domain R5-RRP, 4.7 log2 enrichment (interaction score).
“GGCUAGAACUAGUGGAUCCCCCGGCGCCCGGCGGCUCGAGCCCGGGUAAGUGUAAAUCGUCUGCAUGCCGCCGGGCGCCAUGCCUGCAGGUCGACUCUAGAAAACAUG”: the binding signal with PUM1 PUF domain R1-YWR is 4.68 log2 enrichment (interaction score).
For “GGCUAGAACUAGUGGAUCCCCCGGCGCCCGGCGGCUCGAGCCCGGGUAAGUGUGAAUAGUCUGCAUGCCGCCGGGCGCCAUGCCUGCAGGUCGACUCUAGAAAACAUG”, the binding signal was 1.01 log2 enrichment (interaction score) with PUM1 PUF domain R5-LWA and 1.27 log2 enrichment (interaction score) with PUM1 PUF domain R5-RRP.
Take “GGCUAGAACUAGUGGAUCCCCCGGCGCCCGGCGGCUCGAGCCCGGGUAAGUGUAAAUAGUCUGCAUGCCGCCGGGCGCCAUGCCUGCAGGUCGACUCUAGAAAACAUG”: the binding signal in the assay with PUM1 PUF domain R4-PWN was 2.08 log2 enrichment (interaction score); in the assay with PUM1 PUF domain R5-LWA, 1.66 log2 enrichment (interaction score); with PUM1 PUF domain R4-DFT it was 3.18 log2 enrichment (interaction score); in the assay with PUM1 PUF domain R5-RRP, 3.17 log2 enrichment (interaction score); with PUM1 PUF domain R6-VWA it was 4.02 log2 enrichment (interaction score).
As for “GGCUAGAACUAGUGGAUCCCCCGGCGCCCGGCGGCUCGAGCCCGGGUAAGUGAAAAUAGUCUGCAUGCCGCCGGGCGCCAUGCCUGCAGGUCGACUCUAGAAAACAUG”, the binding signal with PUM1 PUF domain R6-VWA was 6 log2 enrichment (interaction score).
Take “GGCUAGAACUAGUGGAUCCCCCGGCGCCCGGCGGCUCGAGCCCGGGUAAGUGUAAUUAGUCUGCAUGCCGCCGGGCGCCAUGCCUGCAGGUCGACUCUAGAAAACAUG”: the figures for the binding signal with PUM1 PUF domain R3-MRS and with PUM1 PUF domain R3-RPG were 2.96 log2 enrichment (interaction score) and 4.38 log2 enrichment (interaction score), respectively.
